According to PubChem BioAssay AID648 (SRMLSC, 2007):
The campaign covered roughly 86,000 compounds. About 920 (1.1%) were called active. This is one part of a sample in which actives are shown more often than they occur. Values without a mark were called inactive.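 Rule for the calls: active = viability at or below 30%; inactive = viability above 30%.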

Test: inhibitors of HUVEC proliferation, primary screen, cell-based, 384-well (AID 648);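 note: 100% = median luminescence of DMSO-only cell control wells on each plate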
Conditions: CellTiter-Glo luminescence, 72 h, stronger effect = lower value, screened at 10 µM (by protocol)

Row | SMILES | viability
1 | CCn1c(SCC(=O)Nc2ccc(S(=O)(=O)Nc3onc(C)c3C)cc2)nnc1-c1ccccc1 | 89.5%
2 | OC(CNCC1CCCO1)Cn1c2ccc(Br)cc2c2cc(Br)ccc21 (stereo not given) | 3.17% (active)
3 | Cc1ccc(CN(C(=O)c2sc3ccccc3c2Cl)C2CCS(=O)(=O)C2)cc1 (stereo not given) | 80.5%
4 | O=S(=O)(NCC1OCCc2ccccc21)c1ccccc1 (stereo not given) | 104%
5 | CCc1cc(=O)oc2cc(OCC(=O)N3CCCc4ccccc43)ccc12 | 80.5%
6 | COC(=O)c1ccccc1NC(=O)Cc1ccccc1OC | 91.1%
7 | COc1ccc(Nc2oc(-c3ccccc3Cl)nc2C#N)cc1 | 29.9% (active)
8 | CC(C)NC(=O)C(=O)NCCN1CCN(S(=O)(=O)c2ccc(Cl)cc2)CC1 | 114%
9 | O=C1CCCc2c1[nH]c1ccc(Br)cc21 | 16.3% (active)
10 | CC1=C/C(=N\OS(=O)(=O)c2ccccc2)C=CC1=O | 1.29% (active)
11 | Cc1nc(SCC(=O)Nc2cc(C)on2)c2c3c(sc2n1)CCCC3 | 75.7%
12 | O=C(CC(O)(C(F)(F)F)C(F)(F)F)Nc1ccc(Cl)c(Cl)c1 | 3.08% (active)
13 | CCNS(=O)(=O)c1ccc(NC(=O)Nc2cccc(OC)c2)cc1 | 72.2%
14 | N#CCSc1nc2c(c(=O)n1Cc1ccccc1)C1(CCCC1)Cc1ccccc1-2 | 101%
15 | COc1ccccc1N1CCN(Cc2nnnn2CCc2ccccc2)CC1 | 100%
16 | COc1ccccc1-c1nc(C#N)c(N2CCC(C(N)=O)CC2)o1 | 95.4%
17 | O=C(Nc1ccccc1)c1ccc2c(c1)OCO2 | 94%
18 | O=C(O)CSCC(=O)Nc1cccc(C(F)(F)F)c1 | 89.5%
19 | CCCCCCNC(=O)CSc1nccn1Cc1ccccc1 | 80.6%
20 | COc1ccc(-c2cn(-c3ccc(C)cc3)c(=O)n2CC(=O)Nc2ccc(OC)c(OC)c2)cc1 | 92.4%
21 | CC(C)(C)c1cc(=O)n2c(nc3ccccc32)[nH]1 | 103%
22 | CC(C)Cn1c(N)c(C(=O)NCc2cccs2)c2nc3ccccc3nc21 | 3.01% (active)
23 | COc1ccc(-c2nnc(SCC(=O)c3ccco3)n2-c2ccccc2)cc1 | 92.6%
24 | C=CCn1c(SCC(=O)/C(C#N)=C(\C)N)nc2sc(C)c(C)c2c1=O | 28% (active)
25 | Cc1cc(N2CCN(S(=O)(=O)c3ccc(C)c(C)c3)CC2)c2ccccc2n1 | 81.6%
26 | CC(=O)Oc1cc2c(C(=O)NCCN3CCOCC3)c(C)oc2c2ccccc12 | 4.78% (active)
27 | CCOC(=O)c1nnn(-c2nonc2-n2cccc2)c1CN1CCC(C(=O)OCC)CC1 | 92.5%

Row | SMILES | viability
28 | CC(C)NS(=O)(=O)c1ccc(NC(=O)C2CCCCC2)cc1 | 106%
29 | Cc1cccc(Nc2ccccc2C(=O)NCc2ccco2)c1C | 63.9%
30 | OCCN1CCOCCOCCN(CCO)CCN(CCO)CC1 | 105%
31 | O=c1c2ccccc2nc(N/N=C/c2ccccc2)n1O | 101%
32 | COc1ccc(-c2nnc(SCc3cccnc3)o2)cc1 | 104%
33 | O=C(NCC1CCCO1)c1ccc2ccccc2n1 (stereo not given) | 89.6%
34 | CCOC(=O)c1sc(NC(=O)CSc2nc(C)cc(C(F)(F)F)n2)c(C#N)c1C | 88.5%
35 | Cc1nnc(SC(C)C(=O)Nc2ccc(S(=O)(=O)NC3CCCCC3)cc2)s1 (stereo not given) | 104%
36 | CN1CCN(CC(=O)Nc2sc3c(c2C#N)CCC(C(C)(C)C)C3)CC1 (stereo not given) | 2.13% (active)
37 | C/C(=N\NC(=O)c1nc(C)cc(C)n1)c1ccccc1 | 93.6%
38 | N=c1c2c(-c3ccccc3)c(-c3ccccc3)n(Cc3ccccc3)c2ncn1CCCO | 1.91% (active)
39 | CCCC1(C(=O)OCC)NC(c2ccc(N(C)C)cc2)C2C(=O)N(c3ccc4c(c3)OCCO4)C(=O)C21 (stereo not given) | 104%
40 | CCN1CCc2c(C#N)c(NCc3ccccc3)nc(NCCO)c2C1 | 79.7%
41 | O=C(NC1CCCCC1)c1ccc(CNc2c(N3CCOCC3)c(=O)c2=O)cc1 | 105%
42 | COc1ccc(-c2cc(C(F)(F)F)nc(NCc3cccnc3)n2)cc1 | 88.9%
43 | O=C(Cc1cccc2ccccc12)Nc1ccc2oc(-c3ccccc3)nc2c1 | 49.6%
44 | CCOC(=O)c1cc2c(ccn2C)n1CC(=O)N1CCC(C)CC1 | 93.4%
45 | CCc1c(O)nc(SCC(=O)Nc2ccccc2)n(C(C)CC)c1=O (stereo not given) | 96.5%
46 | Cc1cc(=O)oc2cc(OCC3CC(c4ccccc4Cl)=NO3)ccc12 (stereo not given) | 44.4%
47 | CCN(CC)C(=O)CSc1nnc(-c2cccc(OC)c2)o1 | 104%
48 | CCCCOC(=O)Cn1c(=N)n(CCN(CC)CC)c2ccccc21 | 104%
49 | Cc1ccc(O/C=C2\OC(=O)c3ccccc32)cc1 | 98.2%
50 | CCn1c(/C=C/c2ccc([N+](=O)[O-])o2)nc2ccccc2c1=O | 4.01% (active)
51 | N#Cc1c(NC(=O)CSc2nc3ccccc3c(=O)n2Cc2ccco2)sc2c1CCCC2 | 58.5%
52 | CC(C)(C)C1CCc2c(sc3nc(SCC(N)=O)nc(N)c23)C1 (stereo not given) | 48.8%
53 | C=CCn1c(N)c(C(=O)OCC(C)C)c2nc3ccccc3nc21 | 66.4%
54 | O=C(COc1ccc(S(=O)(=O)NCc2ccccc2)cc1)N1CCOCC1 | 98.2%

Row | SMILES | viability
55 | COc1cc(/C=C(\C#N)c2nc3c(s2)CC(C)CC3)ccc1O (stereo not given) | 83.7%
56 | Oc1ccc2ccc3cccc[n+]3c2c1 | 97.5%
57 | O=C(O)CCC(=O)NCc1ccc2[nH]c3c(c2c1)CCCC3 | 98.8%
58 | O=C(Nc1cccc(NC(=O)c2ccco2)c1)c1cnccn1 | 83.6%
59 | OCCCN1c2ccccc2Nc2nnc(-c3ccccc3)cc21 | 69.2%
60 | O=C(NCCC1=CCCCC1)C1CCN(Cc2cnn(-c3ccccc3)c2-n2cccc2)CC1 | 28.4% (active)
61 | O=C(COc1cc(Cl)c(Cl)cc1Cl)NC(=O)NC1CCCC1 | 88.8%
62 | Cc1cc(NC(=O)CCC(=O)N(CC(=O)NCC2CCCO2)c2ccccc2C)no1 (stereo not given) | 105%
63 | Cc1cccc(NC(=O)N(Cc2cc3cc(C)cc(C)c3[nH]c2=O)CC2COCCO2)c1 (stereo not given) | 77.6%
64 | O=C(Nc1ccc2nc3n(c(=O)c2c1)CCCCC3)c1ccccc1Cl | 109%
65 | C=C(C)COc1ccc(-c2n[nH]c(C)c2-c2ccccc2OC)c(O)c1 | 23.9% (active)
66 | CCc1c(-c2ccccc2)nc(N)c(C#N)c1-c1cccs1 | 102%
67 | Cc1nc2cc(-c3ccc(F)cc3)nn2c(N2CCOCC2)c1C | 98.8%
68 | CC(C)(C)C(=O)Cn1c(NCCO)nc2ccccc21 | 95.1%
69 | CC1CCC(N2CC(=O)N(Cc3ccc4c(c3)OCO4)C(c3ccc(F)cc3)C2=O)CC1 (stereo not given) | 104%
70 | Cc1cccc(N2C(=O)c3cccnc3C2=O)c1 | 95.8%
71 | CCn1nc(C)c(NC(=O)/C=C/c2ccc(OC)c(COc3ccc(Br)cc3)c2)c1C | 10.6% (active)
72 | COC(=O)c1ccccc1Oc1c(F)c(F)nc(N2CCOCC2)c1F | 95.4%
73 | Cc1nnc(SCC(=O)N2CCN(c3ccccc3)CC2)n1-c1ccccc1 | 93.5%
74 | O=C(CCN1c2ccccc2Sc2ccccc21)Nc1ccccc1 | 84.5%
75 | COc1ccc(CC(=O)Nc2ccc(-c3nnc(-c4ccc(C)cc4)o3)cc2)cc1 | 61.7%
76 | COc1ccc(-c2n[nH]c(C)c2-c2ccc(OC)c(OC)c2)c(O)c1 | 48.7%
77 | COc1ccccc1/C=C/C1=NC(=C\N(C)C)/C(=O)O1 | 90.8%
78 | CCOC(=O)c1cnc(SCc2nc(N)nc(Nc3ccc(OC)cc3)n2)nc1N | 111%
79 | Cc1ccc(S(=O)(=O)/N=C(\CN2CCOCC2)N2CCOCC2)cc1 | 89.5%
80 | CCN(CC)CCn1c2ccc(Cl)cc2c2nc(C)sc21 | 87.5%
